Screening results deposited in PubChem by several laboratories.
EBV LMP1 NFkB – reduces LMP1-driven NF-kappaB luciferase signal. LMP1-induced NF-kappaB luciferase reporter cells, luminescence. inhibition, % at 12.5 µM. 350,000 tested, 0.69% active; in the data active means inhibition above about 41%; inconclusive means no clear call, values can overlap the other calls;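 further: 0% = neutral control wells and 100% = reference inhibitor control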
HIF-2a block – inhibitors of HIF-2a; 786-0 RCC cells HIF-2a reporter, luciferase luminescence, overnight; inhibition, % at 18.8 µM; 360,000 tested, 0.72% active; AID 624352;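 active means inhibition of the luminescence signal of 40% or more relative to plate controls, in a single-dose primary screen at 18.75 µM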
Shn3 inh set2 – reduces Shn3 3'UTR luciferase signal in osteoblasts. Clone20 osteoblast Shn3 3'UTR firefly luciferase, 24 h. AID 588674. 360,000 tested, 0.52% active. inhibition, % at 12.5 µM;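 active means mean inhibition of at least 75% with every replicate also reaching 75%; inconclusive means mean inhibition at least 75% but some replicate below; inactive means mean inhibition below 75%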;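 further: 0% = median of neutral control wells and 100% = pilot-screen positive control compound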
MITF TRPM1 inh – MITF TRPM1 promoter inhibition in SK-MEL-5 cells; SK-MEL-5 TRPM1 promoter luciferase, 24 h; inhibition, % at 12.5 µM; 330,000 tested, 0.83% active;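 active means mean inhibition across replicates of 60% or more, whatever share of single replicates reaches that level; inconclusive means some that reach 60%, reason not given; inactive means mean inhibition across replicates below 60%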
Peg3 prom inh – Peg3 promoter activity inhibition; HeLa PEG-Prom luciferase reporter, luminescence, overnight; inhibition, % at 20 µM; 360,000 tested, 1.7% active; AID 588405;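 active means inhibition of at least 50% at 20 µM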
PAX8 reporter – lowers PAX8-driven luciferase in RMG-I cells | inhibition, % at 12.6 µM | RMG-I TPO-luciferase reporter, SteadyGlo, 24 h | 360,000 tested, 1.2% active;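 active means mean replicate inhibition at least 60% with every replicate also reaching 60%; inconclusive means only one of the two criteria is met; inactive means mean below 60% and not all replicates reaching 60%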;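 further: luciferase light reporting Pax8 driven TPO promoter activity; plate controls were median of neutral control wells for no effect and mitoxantrone controls for full effect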
Active calls of the source: *; u = inconclusive; x = no result given; ! = not confirmed by another sample. Compounds with a hit are over-represented: about 2.8% of the library has one in this group of screens.

SMILES	EBV LMP1 NFkB	HIF-2a block	Shn3 inh set2	MITF TRPM1 inh	Peg3 prom inh	PAX8 reporter
C[C@H]1CN([C@@H](C)CO)C(=O)Cc2cc(NS(=O)(=O)c3ccc(F)cc3)ccc2O[C@H]1CN(C)Cc1ccc2c(c1)OCO2	x	x	x	x	x	-8
C[C@H](CO)N1C[C@H](C)[C@H](CN(C)Cc2ccncc2)Oc2ccc(NC(=O)CCN3CCOCC3)cc2C1=O	x	x	x	x	x	-5
O=C(C[C@@H]1CC[C@@H]2[C@H](COC[C@@H](O)CN2S(=O)(=O)c2cccc(Cl)c2)O1)Nc1ccc(-c2ccccc2)cc1	x	x	x	x	x	83*
COc1ccc(-c2cc3nc(CCl)[nH]c(=O)c3s2)cc1	49*	-10	10	11	10	17
O=C(NCc1ccc(OC(F)(F)F)cc1)C1CC(c2c(Cl)cccc2Cl)=NO1 (stereo not given)	41*	3	13	x	10	-12
Cc1ccc(NC(=O)C[n+]2ccn(C3=C([O-])c4ccccc4C3=O)c2)cc1	-4	-8	-3	18	9	-3
C[C@@H]1CCCCO[C@H](CN(C)C(=O)Cc2ccccc2)[C@@H](C)CN([C@H](C)CO)C(=O)c2cc(NC(=O)c3ccncc3)ccc2O1	x	x	x	x	x	-16
OC(CON=C1c2ccccc2-c2ccccc21)CN1CCNCC1 (stereo not given)	-8	8	-15	2	57*	-11
O=C(Nc1ccc(N2CCOCC2)cc1)c1cn2ccccc2n1	55*	-1	2	21	23	x
C[C@@H]1CN([C@H](C)CO)C(=O)c2cccc(NC(=O)Nc3cccc4ccccc34)c2O[C@@H]1CN(C)S(=O)(=O)c1ccc(Cl)cc1	x	x	x	x	x	84*
COc1ccc(NC(=O)Nc2ccc3c(c2)[C@H]2C[C@@H](CC(=O)N4CCCCC4)O[C@@H](CO)[C@H]2O3)cc1	x	x	x	x	x	3
NC(Cc1ccc(C(F)(F)F)cc1)c1csc(NC(=O)Nc2ccccc2Oc2ccccc2)n1 (stereo not given)	x	19	49	x	98*	25
COc1ccc(NC(=O)CSc2nc3c(sc4ccccc43)c(=O)n2CCCN2CCCC2)cc1	2	-18	-5	83*	69*	x
COc1ccc(CN(C)C[C@@H]2OCCCC[C@H](C)Oc3ccc(NC(=O)Nc4ccc(C(F)(F)F)cc4)cc3C(=O)N([C@@H](C)CO)C[C@@H]2C)cc1	x	x	x	x	x	-26
CC(C)(C)c1nnc(NC(=O)CCS(=O)(=O)c2ccccc2)s1	14	8	-4	9	1	97*
C[C@@H]1CN([C@H](C)CO)C(=O)Cc2cc(NC(=O)Cn3cnnn3)ccc2O[C@@H]1CN(C)S(=O)(=O)c1cccs1	x	x	x	x	x	4
COc1ccc2nc3cc(Cl)ccc3c(Nc3ccc(O)c(CN4CCN(C)CC4)c3)c2c1	4	-49	-6	106*	95*	-33
CCOC(=O)c1c2c(n(-c3ccc(OC)cc3)c1C)C(=O)C(=O)c1ccccc1-2	87*	83*	97*	94*	102*	x
CCOc1ccc2[nH]c3c(N4CCc5ccccc5C4)ncnc3c2c1	x	-24	4	x	34	35
CC(=O)Nc1ccc(OCCCNC(=O)c2c(-c3ccccc3)noc2C)cc1	58*	14	22	10	11	4
O=S(=O)(c1ccc(F)cc1)N1C[C@H]2[C@@H](c3ccccc31)[C@H](CO)N2Cc1ccccc1Cl	x	x	x	x	x	109*
COc1cc(C2C3=C(COC3=O)Oc3cc4c(cc32)OCO4)cc(OC)c1O (stereo not given)	-9	28	8	29	-33	90*
Oc1ccc(N=Nc2ccccc2)o1	-1	16	94*	9	38	8
C=CC[n+]1c(-c2ccc(OCC)cc2)csc1NNC(=O)Nc1ccccc1	-2	-39	88*	0	2	x
CCOc1cccc(C(c2c(C)n(C)n(-c3ccccc3)c2=O)c2c(C)n(C)n(-c3ccccc3)c2=O)c1OC	1	19	3	x	16	24
SMILES	EBV LMP1 NFkB	HIF-2a block	Shn3 inh set2	MITF TRPM1 inh	Peg3 prom inh	PAX8 reporter
CC12CCC(C)(c3nc4ccccc4nc31)C2(C)C	2	7	-9	-4	-10	29
CCOc1ccc(C(C)=O)cc1COc1cccnc1[N+](=O)[O-]	51*	22	1	17	19	19
O=[N+]([O-])c1ccc(/C=N/Nc2cc(Cl)nc(-c3ccccc3)n2)cc1	85*	11	5	14	11	x
COc1cc(-c2cnc3c(NC=O)cc(-c4cccc(NC(C)=O)c4)cn23)cc(OC)c1OC	x	26	21	x	64*	105*
O=C(N/N=C/c1cc(Br)cc(Cl)c1O)c1ccc2c(c1)OCO2	30	-8	25	25	55*	14
CCNC(=O)[C@@H]1[C@@H](CO)[C@@H]2Cn3c(ccc(/C=C/c4ccccc4)c3=O)[C@H]1N2CC	x	x	x	x	x	5
CCCNC(=O)N1[C@H](C#N)[C@H](c2ccc(-c3cccnc3)cc2)[C@@H]1CO	x	x	x	x	x	7
CCc1cnc(N2[C@H](C#N)[C@H](c3ccc(C#CCC4CCCC4)cc3)[C@@H]2CO)s1	x	x	x	x	x	21
O=[N+]([O-])c1cc2no[n+]([O-])c2cc1N1CCCCC1	-76	9	-23	80*	99*	15
Cc1ccc2c(CSc3nc4ccccc4c(=O)n3CCCO)cc(=O)oc2c1C	10	-6	1	0	4	x
COc1ccc(Nc2nc(Nc3ccc(OC)cc3)nc(-n3[nH]c(=O)c(C)c3C)n2)cc1	27	-40	81*	3	48	x
N#Cc1cccc2c1-c1ccccc1/C2=N/NC(N)=O	-15	30	21	3	52*	x
Cc1cc(=O)[nH]c(N=N/C(=N/Nc2ccc(O)cc2)c2ccccc2)n1	-11	-100	-37	-28	-235	x
Cn1c(=NC(=O)CS(=O)(=O)c2ccccc2)sc2ccccc21	-16	-206	-45	-73	-190	-107
C[C@H]1CN([C@@H](C)CO)C(=O)Cc2cc(NC(=O)Nc3ccccc3)ccc2O[C@H]1CN(C)Cc1ccc(Cl)c(Cl)c1	x	x	x	x	x	50
CC(C)NC(=O)Nc1ccc2c(c1)CC(=O)N([C@@H](C)CO)C[C@H](C)[C@H](CN(C)C(=O)Nc1ccc3c(c1)OCO3)O2	x	x	x	x	x	7
COc1ccc(NC(=O)Nc2ccc3c(c2)CC(=O)N([C@@H](C)CO)C[C@@H](C)[C@H](CN(C)Cc2ccc(Oc4ccccc4)cc2)O3)cc1	x	x	x	x	x	70*
